# Screens deposited in PubChem by several laboratories.
# Rows were chosen to be rich in hits. Some 3.4% of all compounds tested hit in one or more screens of this group.
# TROY NFkB inh: TROY signaling inhibition. Q293 LMP1-TROYcd NF-kB luciferase reporter, 4 h. inhibition, % at 10 µM. hit rate 0.98% among 360,000. AID 1347056;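 active = compounds whose plate-normalised and pattern-corrected inhibition of the luciferase reporter signal at the single screening dose is 50% or more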
# TWEAK Fn14 block: blocks TWEAK-Fn14 interaction in a reporter cell assay; TWEAK-stimulated Fn14 reporter cells, luciferase luminescence, 8 h; inhibition, % at 10 µM; hit rate 2% among 360,000; in the data active = inhibition above about 50%
# HIF-2a inh: HIF-2a inhibition | 786-0 RCC cells HIF-2a reporter, luciferase luminescence, overnight | inhibition, % at 18.8 µM | hit rate 0.72% among 360,000 | AID 624352;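 active = inhibition of the luminescence signal of 40% or more relative to plate controls, in a single-dose primary screen at 18.75 µM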
# TRPM1 prom inh: reduces MITF-dependent TRPM1 promoter luciferase signal | SK-MEL-5 TRPM1 promoter luciferase, 24 h | inhibition, % at 12.5 µM | hit rate 0.83% among 330,000 | AID 488899;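 active = mean inhibition across replicates of 60% or more, whatever share of single replicates reaches that level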
# LMP1 NFkB inh: reduces LMP1-driven NF-kappaB luciferase signal; LMP1-induced NF-kappaB luciferase reporter cells, luminescence; inhibition, % at 12.5 µM; hit rate 0.69% among 350,000; AID 504558; in the data active = inhibition above about 41%
# Shn3 inh set2: reduces Shn3 3'UTR luciferase signal in osteoblasts; inhibition, % at 12.5 µM; Clone20 osteoblast Shn3 3'UTR firefly luciferase, 24 h; hit rate 0.52% among 360,000; AID 588674;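 active = mean inhibition of at least 75% with every replicate also reaching 75%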
# Hits are given with their value; i = inactive; ? = inconclusive; nt = no result shown; ! = a repeat was not active.
SMILES,TROY NFkB inh,TWEAK Fn14 block,HIF-2a inh,TRPM1 prom inh,LMP1 NFkB inh,Shn3 inh set2
CN1CCN(C(=O)/C(=C/c2cccc([N+](=O)[O-])c2)NC(=O)c2ccccc2)CC1,i,55.3,i,i,i,i
COc1cccc2cc(-c3csc(NC(=O)CCC(=O)NCCCN4CCC(C)CC4)n3)c(=O)oc12,i,59.3,i,i,i,i
COc1ccc(Oc2ccc(/C=C/C(=O)c3cccc(OC)c3)cc2[N+](=O)[O-])cc1,i,60,i,i,i,i
COc1ccc(-c2cc(=O)c3c(O)c(OC)c(OC)c(OC)c3o2)cc1,i,i,i,i,i,i
Cc1ccc(-c2cn(-c3ccccc3)c(=S)[nH]2)cc1C,i,67.9,i,i,i,i
O=C(N/N=C(\CC(=O)c1cccs1)C(F)(F)F)c1ccncc1,i,i,i,i,i,i
COc1ccc(S(=O)(=O)N2CCN(CC(=O)Nc3cccc(OC)c3)CC2)cc1,i,i,i,i,56.0,i
Cc1ccc(S(=O)(=O)c2nc(S(C)(=O)=O)sc2NCC2CCCO2)cc1 (stereo not drawn),nt,87.2,i,i,i,i
O=C(NN1C(=O)C2C3C=CC(C4CC34)C2C1=O)c1cccc(Cl)c1 (stereo not drawn),i,i,i,i,71,i
Cc1ccc(OCc2nc(-c3ccccn3)no2)c(Br)c1,i,84.8,i,i,i,i
COc1cc(OC)cc(C(=O)N[C@H](C(=O)OCC(=O)c2ccc(C)c([N+](=O)[O-])c2)C(C)C)c1,i,i,i,i,84,i
Cc1cccc(CC(=O)Nc2cccnc2)c1,i,102.7,i,nt,i,i
O=C(c1ccccc1)N1CCN(S(=O)(=O)c2cccc(NS(=O)(=O)c3ccccc3)c2)CC1,i,i,i,i,i,i
C[C@@H]1CC2=C(C(=O)OC(C)(C)O2)[C@H](c2ccc(F)cc2)O1,i,i,i,nt,nt,nt
CC(=O)c1c(C)[nH]c(C(=O)CSc2ncnc3sc(-c4ccccc4)cc23)c1C,i,64,i,i,i,i
CCC[C@@H](CN1CCC[C@H]1CN1C(N)=NC[C@@H]1Cc1ccccc1)N1C[C@@H]([C@H](C)CC)N(CCCC2CCCC2)C1=N,i,i,i,i,i,93
COc1cc(NC(=O)c2ccccc2)ccc1NC(=O)c1cc2ccccc2o1,i,i,i,i,i,i
CC(=O)NCCc1ccc(C(=O)COC(=O)c2ccco2)cc1,i,56.3,i,i,i,i
FC(F)(F)c1cnc(NNC(=S)Nc2ccccc2Cl)c(Cl)c1,59,51,i,i,i,i
CN(CC1CCCO1)S(=O)(=O)c1ccc(C(=O)Nc2nc3cc4c(cc3s2)OCO4)cc1 (stereo not drawn),i,53,i,i,i,i
Cc1ccc(NC(=O)N2CCc3ccccc32)cc1C,i,i,i,i,i,i
CCN(CC)S(=O)(=O)c1cccc(C(=O)Nc2nc3cc4c(cc3s2)OCCO4)c1,61,95,i,i,i,i
O=c1[nH]n(-c2ccc(F)cc2)c2ncccc12,i,i,i,i,i,i
C/C(=N\NC1=NCCN1)c1ccc(Cl)cc1,i,i,i,i,i,i
COc1cc(OC)c2c(-c3cccc(-c4ccc(O)cc4)c3)cc(=O)oc2c1,i,i,i,i,i,i
SMILES,TROY NFkB inh,TWEAK Fn14 block,HIF-2a inh,TRPM1 prom inh,LMP1 NFkB inh,Shn3 inh set2
N#Cc1ccc(CN2CCN(C(=O)CN3C(=O)NC4(CCCC4)C3=O)CC2)cc1,i,i,i,i,i,i
CC(=O)c1cnn(-c2ccccc2)c1C,i,i,i,i,i,i
COc1ccccc1-c1csc(Nc2ccc(Oc3ccccc3)cc2)n1,i,i,i,nt,nt,i
Oc1c(N=NC(=S)Nc2ccccc2F)c2ccccc2n1Cc1ccccc1Cl,i,i,i,i,?,i
O=C(Nc1nc(-c2ccc(F)cc2)cs1)C1CCN(C(=O)c2ccc(F)cc2)CC1,i,57.4,i,i,i,i
C[C@H]1COC(=O)CC/C=C\C[C@H](CC(=O)N(CCO)Cc2ccccc2)C(=O)N1,i,i,i,i,i,i
Cc1cccc(C(=O)Oc2ccc(/C=N/NC(=O)c3ccccc3O)cc2)c1,i,i,i,i,i,i
CCCc1cc(=O)n2[nH]c(C)c(-c3ccc(OC)cc3)c2n1,i,i,i,i,i,i
O=C(Cc1ccccc1)Nc1ncnc2c1C(c1ccccc1)c1c(ccc3ccccc13)O2 (stereo not drawn),i,51,i,i,i,i
CC1(C2CCCC2)NC(=O)NC1=O (stereo not drawn),i,i,i,i,i,i
